# Data reported in PubChem BioAssay AID1490 (National Center for Advancing Translational Sciences (NCATS), 2009).
# “And” between values parts separate entries of the source, which are not always exact repeats. Equal values may be shown once. Screen size: about 310,000 compounds; about 11,000 (3.5%) were called active. Another 4% or so got no clear call; they are omitted. The call rests on the fitted dose curve; in most records, active means well fitted inhibition curve with a large enough effect; inconclusive means small, poorly fitted or top-dose-only effect, or another doubt; inactive means no such curve, though single readings can be large or run the other way. For the sample, actives were picked, then their nearest neighbours and some compounds at random.
# Target: 4'-phosphopantetheinyl transferase ffp (Bacillus subtilis) (UniProt Q9F4F7)
# Test: qHTS Assay for Inhibitors of Bacillus subtilis Sfp phosphopantetheinyl transferase (PPTase);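 further: the enzyme is Sfp with the accession as filed and its product quenches rhodamine fluorescence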;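 on largest response in the series, negative = inhibition: 0% = enzyme reaction without inhibitor and -100% = no enzyme wells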
# Details: Biochemical Sfp PPTase activity
# Summary of the method: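 Step 1, compound plus 15 nM Sfp-PPTase, 15 min, room temperature. Step 2, add rhodamine-CoA (5 uM) and BHQ-2-YbbR (12.5 uM). Step 3, read 525/598 nm fluorescence at 0 and 30 min.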
# Potency means the concentration at half of the fitted maximal effect.
Compound,"largest response in the series, negative = inhibition",Potency
Cn1c(CNC(=O)c2ccccc2F)nnc1SCc1ccc(F)cc1,-14.5% (inactive),–
COc1cccc(CNC(=O)C2CCCN(S(=O)(=O)N3CC(C)CC(C)C3)C2)c1 (centres undefined),6.86% (inactive),–
CCOc1ccc(N2C(=O)CN(c3cccc4ccccc34)C2=S)cc1,11.1% (inactive),–
O=C(CCCN1C(=O)/C(=C\c2ccccc2)SC1=S)Nc1ccccc1O,17.9% (inactive),–
COc1ccc(S(=O)(=O)NCC(=O)NCc2cc(=O)n(C)c(=O)n2C)cc1F,14.7% (inactive),–
C[C@]12CC[C@@H]3C(=CCc4cc(O)ccc43)[C@@H]1CCC2=O,-11.9% (inactive),–
CCCCCC1CC(COc2ccccc2)OC1=O (centres undefined),11.1% (inactive),–
Cc1ccccc1CN1C[C@@H]2C[C@@H](c3cn(C)nc3-c3ccccc3)N3CCC[C@@]23C1=O,–,3.16 µM (active)
CN1CCN(C(=O)c2cnn(-c3ccccc3)c2NC(=O)c2ccc([N+](=O)[O-])cc2)CC1,1.55% (inactive),–
C/C(=N/NC(=O)c1ccncc1)c1ccc2c(c1)OCO2,4.66% (inactive),–
C=CCOC(=O)NC(c1ccc(F)c(F)c1)C(C(=O)COC)C(=O)OC (centres undefined),-7.09% (inactive) and 12.8% (inactive),–
COc1ccc(N2CCN(Cc3nnc(-c4ccccc4)o3)CC2)cc1,2.63% (inactive),–
Cc1ccc(OCC(=O)Nc2ccccc2C(=O)NC2CC2)cc1C,-9.75% (inactive),–
Cc1csc(NC(=O)NC2(C(F)(F)F)Oc3ccccc3O2)n1,–,8.91 µM (active)
COc1ccccc1C(=O)N1CC2(C)CC1CC(C)(C)C2 (centres undefined),23.6% (inactive),–
COC(=O)C1=CN(c2ccc(F)c(F)c2)C=C(C(=O)OC)C1c1ccc([N+](=O)[O-])cc1,-0.236% (inactive),–
COc1cccc(N(CC(=O)NC2CCCC2)C(=O)CCCC(=O)Nc2ccccn2)c1,7.32% (inactive),–
CC1CN(C(=S)Nc2ccccc2F)CC(C)O1 (centres undefined),-11.5% (inactive),–
CCCc1cc(=S)n2c([nH]c3ccccc32)c1C#N,–,56.2 µM (active)
c1ccc(COc2ccccc2CNCc2cccnc2)cc1,–,56.2 µM (active)
CCOc1ccc(C(=O)Nc2c3c(nn2-c2ccccc2)CS(=O)(=O)C3)cc1,11.5% (inactive),–
COc1cccc(CN2CCN(Cc3ccc4cccc(F)c4n3)CC2CCO)c1 (centres undefined),13.8% (inactive),–
O=C(Nc1cccc(F)c1)NC1CCCCCCC1,8.11% (inactive),–
CCN1C(=O)/C(=c2\s/c(=C3\Sc4ccccc4N3C)c(=O)n2C)N(C)C1=S,1.11% (inactive),–

Compound,"largest response in the series, negative = inhibition",Potency
N=c1c2c3c(sc2ncn1N)CCCC3,13.2% (inactive),–
O=C(Nc1nc(-c2ccncc2)cs1)C1COc2ccccc2O1 (centres undefined),–,8.91 µM (active)
C[C@H](NC(=O)OC(C)(C)C)c1nnc(SCC(=O)Nc2ccc(Br)cc2)o1,20% (inactive),–
O=C(NC1Cc2ccccc2C1)c1cc(COc2cccc(C(F)(F)F)c2)on1,24% (inactive),–
COc1cc2c(cc1OC)CC(=O)N(CCCN(C)C[C@H]1Cc3cc(OC)c(OC)cc31)CC2,9.18% (inactive),–
COc1ccc(NC(=O)c2sc3nc(C)nc(N4CCN(c5ccccn5)CC4)c3c2C)c(OC)c1,-8.26% (inactive),–
Cc1cc(F)ccc1N1CCC(N2CCN(C)C(CCO)C2)CC1 (centres undefined),6.62% (inactive),–
COc1ccc2oc(C(=O)NCC(Cc3ccccc3)N(C)C)c(C)c2c1 (centres undefined),-0.769% (inactive),–
CC(=O)N1C(=O)/C(=C2\SC(=S)N(NC(=O)c3ccc(O)cc3)C2=O)c2ccccc21,–,50.1 µM (active)
Clc1ccc(N/N=C/c2cccs2)nn1,-26.9% (inactive),–
C[C@H](NC(=O)c1nc[nH]c1C(=O)NCC(=O)OC(C)(C)C)c1ccccc1,10.2% (inactive),–
COc1ccccc1NC(=O)c1ccc2nc(N3C(=O)CCC3=O)sc2c1,10.7% (inactive),–
Cc1cccc(C)c1NC(=O)CSc1nc2c([nH]1)c(=O)n(C)c(=O)n2C,-3.14% (inactive),–
COc1ccccc1N1CCN(C(=O)c2cc(=O)c3cc(C)ccc3o2)CC1,-2.28% (inactive),–
CCOc1ccccc1NC(=O)Cn1ncc2ccc([N+](=O)[O-])cc21,-5.95% (inactive),–
O=C(NCCNc1ccc([N+](=O)[O-])cc1Cl)c1ccccc1F,13.9% (inactive),–
O=C(COC(=O)c1cccs1)Nc1ccccc1Cl,3.72% (inactive),–
C=CCc1cccc(/C=N/NC(=O)COc2ccc(-n3cnnn3)cc2)c1O,15.1% (inactive),–
NS(=O)(=O)c1ccc(NC(=S)NC(=O)c2cccnc2)cc1,-95.1% (inactive),–
COc1cc(CN2CCCN(C)CC2)c([N+](=O)[O-])cc1OC,5.29% (inactive),–
CC(C)(C)NS(=O)(=O)c1ccc(NC(=O)C2CCCO2)cc1 (centres undefined),9.67% (inactive),–
O=[N+]([O-])c1cc(Cl)cc(/C=N/NC(=S)Nc2cc(S(=O)(=O)N3CCOCC3)ccc2Cl)c1O,–,56.2 µM (active)
CCOc1ccccc1N1CCN(C(=S)Nc2ccc(S(N)(=O)=O)cc2)CC1,-3.97% (inactive),–
COc1ccccc1-n1cn[nH]c1=S,-24.2% (inactive),–

Compound,"largest response in the series, negative = inhibition",Potency
CCC1OC(c2ccc([N+](=O)[O-])cc2)=Nc2ccccc21 (centres undefined),-5.21% (inactive),–
Cc1cc(S(=O)(=O)NC2CCCC2)ccc1-n1cnnn1,16.3% (inactive),–
COc1ccc(-n2c(=S)[nH]c3sc4c(c3c2=O)CCc2ccccc2-4)cc1,–,17.8 µM (active)
Cc1ccc(N(Cc2ccccc2O)C(=O)c2ccccc2F)cc1,8.31% (inactive),–
CC(=O)NC(CC(=O)Nc1nc(-c2ccccc2)c(C(C)=O)s1)c1ccccc1 (centres undefined),2.16% (inactive),–
COc1ccc2[nH]c(=O)c(CNc3ccc(C)c(C)c3)cc2c1,–,50.1 µM (active)
C[C@]12CC[C@@H]3c4ccc(O)cc4C[C@@H](CCCCCCCCCS(=O)CCCC(F)(F)C(F)(F)F)C3[C@@H]1CC[C@@H]2O (some centres undefined),-0.311% (inactive),–
CCOc1ccc(S(=O)(=O)N2CCC(c3ccccc3)CC2)cc1C(=O)O,13.6% (inactive),–
CC(=O)Nc1ccc(NC(=O)CSc2ncnc3c2cnn3Cc2ccccc2)cc1,13.9% (inactive),–
COc1ccc(C)cc1NC(=O)NCCCCc1ccccc1,-4.5% (inactive),–
Cc1cccc(C)c1NC(=O)COC(=O)c1ccccc1O,-13% (inactive),–
CC(Sc1nnc2c(n1)C1CCC2(C)C1(C)C)C(=O)Nc1ccccc1 (centres undefined),6.3% (inactive),–
COc1ccccc1CN1CCN(C(c2ccccc2)c2ccccc2)CC1,-9.22% (inactive),–
CCC(C)c1ccc(NC(=S)N2CCCC2)cc1 (centres undefined),7.33% (inactive),–
S=C(c1ccc(-c2ccccc2)o1)N1CCCCC1,–,8.91 µM (active)
COc1ccc(C(=O)NC2CCN(C(=O)Nc3ccc(F)cc3)CC2)cc1,-6.23% (inactive),–
COc1ccccc1Oc1nc(-c2cccnc2)nc2ccccc12,-13.5% (inactive),–
O=C(NNS(=O)(=O)c1ccc([N+](=O)[O-])cc1)C1CCCCC1,5.3% (inactive),–
COc1ccccc1NC(=O)c1ccc(N2CC3CC(C2)c2cccc(=O)n2C3)c(NC(=O)c2cccnc2)c1 (centres undefined),–,31.6 µM (active)
O=C(O)c1ccc2c(c1)C(=O)N(NC(=O)c1ccc(O)cc1)C2=O,1.07% (inactive),–
O=C(CSc1ccc2nnc(-c3ccccc3)n2n1)N1CCCc2ccccc21,–,8.91 µM (active)
Cc1noc(C)c1CCC(=O)N1CCCC(CO)(Cc2ccccc2)C1 (centres undefined),-6.98% (inactive),–
S=c1[nH]nc(NCCc2ccccc2)s1,–,22.4 µM (active)
COC(=O)C1=C(C)NC(=O)NC1/C=C/c1ccccc1 (centres undefined),6.06% (inactive),–

Compound,"largest response in the series, negative = inhibition",Potency
CCN(CC)c1ccc2cc(C(N)=O)/c(=N\NC(=O)c3ccncc3)oc2c1,-4.99% (inactive),–
S=C(NCc1ccco1)NCc1ccccc1Cl,8.59% (inactive),–
O=C(O)c1cccc(S(=O)(=O)Nc2ccc(O)cc2Sc2nc3ccccc3s2)c1,-29.2% (inactive),–
CCOc1cccc(-c2nnc(SCC(=O)NC3CC3)n2C)c1,3.79% (inactive),–
Cc1cc([N+](=O)[O-])ccc1NC(=O)c1ccc(NC(=O)C(C)C)cc1,6.44% (inactive),–
CC(C)OCCCNC(=O)CN1C(=O)/C(=C/c2ccccc2F)Oc2ccccc21,-3.78% (inactive),–
CCOC(=O)C1(CCOc2ccccc2)CCN(Cc2ccc(C#CCCO)cc2)CC1,10.5% (inactive),–
CSC(=S)N/N=C/c1c[nH]c2ccccc12,7.95% (inactive),–
O=C(C1CCC1)N1CCN(c2ccccc2)CC1,17.5% (inactive),–
Cc1ccc(/C=C(\C#N)C(=O)Nc2cccc3ncccc23)o1,–,8.91 µM (active)
O=C(Cc1cccs1)NCc1cccc(C(F)(F)F)c1,6.74% (inactive),–
N#Cc1ccccc1NC(=O)c1ccc2c(c1)OCO2,20.2% (inactive),–
O=C(c1c(F)cccc1Cl)N1CCN(c2ccccn2)CC1,2.71% (inactive),–
O=S(=O)(NC1CC1)c1ccc(Cl)cc1,10.7% (inactive),–
O=C(CN1CCN(S(=O)(=O)c2cc(Cl)ccc2Cl)CC1)c1ccc(O)c(O)c1,–,50.1 µM (active)
CCOc1ccc(-n2c(SCC(N)=O)nnc2-c2ccco2)cc1,27.1% (inactive),–
CCN(CC)S(=O)(=O)c1ccc(C(=O)N2CCN(C3=NS(=O)(=O)c4ccccc43)CC2)cc1,14.9% (inactive),–
Cc1ccccc1NC(=O)C1CCCN(C(=O)NCc2ccccc2)C1 (centres undefined),-0.998% (inactive),–
COc1ccc(-c2cc3nc(C)c(CCC(=O)NC(C)CCc4ccco4)c(C)n3n2)c(OC)c1 (centres undefined),–,79.4 µM (active)
CC(C)N(C(=O)c1ccc(-c2ccccc2F)cc1)C(C)C,-2.72% (inactive),–
O=c1ccc2cc(S(=O)(=O)NCCCc3ccccc3)ccc2[nH]1,6.03% (inactive),–
CCC(=O)NC(=S)Nc1ccc(NC(=O)c2ccco2)c(Cl)c1,–,39.8 µM (active)
